An excerpt weighted towards active compounds, which were near 11% of everything screened.
HEK293 tox: cytotoxic compounds in HEK 293 cells | HEK 293 viability, ATP luminescence (CellTiter-Glo), 48-72 h | AID 1345083 | 94,000 tested, 6.6% active | Potency, µM (titrated, usually from 115 µM), without a hit: top-dose activity change, negative = cytotoxicity, hits mostly inhibitors; further: nearly all actives have a fitted effect of over 60% in size
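HEK 293 cells at 250 cells/well were exposed to compounds by pintool transfer for 48 or 72 hr at 37 degree Celsius, 5% CO2. Viability was read as ATP-coupled luminescence with CellTiter-Glo after 10 min at room temperature.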
3T3 cytotox: cytotoxic compounds in NIH 3T3 cells | AID 1345082 | 94,000 tested, 4.3% active | NIH 3T3 viability, CellTiter-Glo ATP luminescence, 48-72 h | Potency, µM (top dose mostly 96.7 µM), inactives show top-dose activity change, negative = cytotoxicity, hits mostly inhibitors; further: nearly all actives have a fitted effect of over 55% in size
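Luminescent ATP readout (CellTiter-Glo, 10 min RT) after 48 or 72 hr compound exposure of NIH 3T3 cells seeded at 400 cells/well in 1536-well format; quantitative HTS.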
FLuc inh: inhibitors of firefly (Photinus pyralis) luciferase. P08659. purified P. pyralis luciferase, luminescence, biochemical. Potency, µM (doses to about 115 µM), most hits filed as inhibitors. 76,000 tested, 2.5% active; further: nearly all actives have a fitted effect of over 65% in size
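Inhibitors were tested against purified firefly luciferase in a biochemical, low-substrate format (both substrates at 10uM) and luminescence measured with a CCD imager.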
hNpr1 antagonist: antagonists of human natriuretic peptide receptor Npr1; P16066; HEK293 hNpr1 GloSensor cGMP, ANP-stimulated luminescence; Potency, µM (titrated, usually from 46.3 µM), for the others: top-dose activity change, negative = inhibition, actives largely listed as inhibitors; 76,000 tested, 1.6% active; AID 1347048; calls by dose curve; further: nearly all actives have a fitted effect of over 60% in size
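HEK293 cells stably expressing human Npr1 and cGMP GloSensor pGS-40F, loaded 2 h with 2% GloSensor reagent, given compound 30 min at room temperature. Luminescence read before and 20 min after 0.1 nM hNppA.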
Active calls of the source: *; i = inactive; u = inconclusive; x = no result given; [ ] = remark or other dose. Unless noted, the call rests on the fitted dose curve; in most records, active means well fitted curve in the direction sought with a large enough effect; inconclusive means small, poorly fitted or top-dose-only effect, or another doubt; inactive means no such curve, though single readings can be large; an effect the other way counts as inactive or inconclusive. On the % scale 0 is the no-effect control and ±100 the full control effect; potency means the concentration at half of the fitted maximal effect.

SMILES	HEK293 tox	3T3 cytotox	FLuc inh	hNpr1 antagonist
O=C1Cc2c(-c3ccccc3Cl)n[nH]c2CN1CC1CCOCC1	-8.8%[172 µM]	89.1µM*	i	-0.3%[70.6 µM]
Cc1c(-c2ccc(F)cc2)[nH]c2ccc(CNC(=O)[C@@H]3CCCO3)cc12	50.1µM*	u	35.5µM*	-16.9%
Cc1cc(C)cc(-c2ccc(CN3CCCC(NC(=O)Cc4ccc(F)cc4)C3)cc2)c1 (stereo not drawn)	31.6µM*	u	x	x
Cc1ccc(S(=O)(=O)N(C)Cc2cccc(C(F)(F)F)c2)cc1	u	u	i	-5.1%
O=C(Cc1cccc(F)c1)N1CCN(C(=O)c2nnn3c2COC(c2ccccc2)C3)CC1 (stereo not drawn)	-16.0%	0.3%	i	-0.9%
COc1cccc(-c2nc(-c3c(C)noc3C)cc3c2cc(C)n3CCN(C)C)c1	44.7µM*	10µM*	i	3.0%[70.6 µM]
COC1CCOC2(CCN(C(=O)Cc3cccc(F)c3)CC2)C1 (stereo not drawn)	-6.6%	-9.9%	i	0.0%
Cn1cnc2cc(-c3cccc(C(F)(F)F)c3)cc(C(=O)NCc3cccnc3)c21	100µM*	u	i	-5.6%[70.6 µM]
CSc1cccc(NC(=O)C2CCN(c3cnc4nc(C)c(C)nc4c3)CC2)c1	u	-12.4%	u	2.9%
Fc1ccc(-c2noc([C@@H]3Cc4nc[nH]c4CN3Cc3cccs3)n2)cc1Cl	u	50.1µM*	56.2µM*	-27.7%[70.6 µM]
COCC(=O)N1CCC(N2C(=O)c3c(c(C)nn3-c3ccccc3)C2C(C)C)C1 (stereo not drawn)	-2.9%	-17.0%	x	x
O=C(NCCc1ccc(Cl)cc1)c1nc(-c2ccc(Cl)cc2Cl)c2cnccn12	u	-26.0%	x	x
Cc1noc(C)c1-c1cc2c(c(-c3ccccc3Oc3ccccc3)c1)C(=O)N(C)C2	u	12.6µM*	i	-22.6%[70.6 µM]
COc1ccc(CC(=O)N2CCC(C(=O)N3CCC(N4CCCC4=O)CC3)CC2)cc1	i	2.4%	x	x
O=[S+]1([O-])NC2(CCN(Cc3cccc(C(F)(F)F)c3)C2)COc2ncccc21 (stereo not drawn)	-26.4%	-12.8%	x	x
COCCCNC(=O)c1cc(-c2ccc(F)cc2)c2nncn2n1	-10.9%	u	x	x
COc1ccc(C(=O)N2CCCC(C(=O)N3CCC(c4nc5ncccc5[nH]4)C3)C2)cc1 (stereo not drawn)	-4.2%	-20.8%	x	x
CN(C(=O)[C@@H]1C[C@@H](c2ccc(F)cc2)N([S+](=O)([O-])c2ccccc2)C1)c1ccccc1	u	35.5µM*	i	-25.0%[70.6 µM]
COc1ccccc1-c1cccc(CN2CCCC(C(=O)NCc3cccc(C(F)(F)F)c3)C2)c1 (stereo not drawn)	14.1µM*	15.8µM*	x	x
CCOC(=O)N1CCC(N(C)CC2CCN(CCc3ccc(F)cc3)CC2)CC1	u	u	i	1.4%
Cn1cnc(C(=O)N2CCC(Cc3ccc(C(=O)N4CCOCC4)cc3)CC2)c1	2.8%	-15.4%	i	2.9%
CNC(=O)c1cccc(-c2cnc3[nH]cc(CC(=O)NC4CCC4)c3c2)c1	u	39.8µM*	u	2.4%[70.6 µM]
Fc1ccc(-c2noc([C@@H]3Cc4nc[nH]c4CN3Cc3ccccc3)n2)cc1Cl	70.8µM*	70.8µM*	i	-26.4%[70.6 µM]
CC(C)=CCC1(CO)CCCN(Cc2csc(C)n2)C1 (stereo not drawn)	u	-4.3%	i	1.6%
COc1ccc(-c2ccnc(N[C@H]3CO[C@H]4[C@@H]3OC[C@@H]4NC(=O)Nc3cccc(C(F)(F)F)c3)n2)cc1	39.8µM*	39.8µM*	i	-5.3%
COc1cccc(-c2noc(-c3ccc(NCCn4cccn4)nc3)n2)c1OC	22.4µM*	u	15.8µM*	u
Cc1ccc(-c2c(C(=O)NCCc3ccc(Cl)cc3)nc3sccn23)cc1	35.5µM*	u	x	x
COCCc1noc(-c2ccccc2OC2CN(C(=O)CC(C)C)C2)n1	1.2%	-24.1%	i	16.7%
Cc1nn(-c2ccccc2)c2c1C(C)N(CC1CN(C(=O)c3ccccc3Cl)C1)C2=O (stereo not drawn)	50.1µM*	u	x	x
CC(=O)Nc1ccc(-c2ccc(=O)n3c2[C@@H]2C[C@@H](CN(C(=O)COc4ccccc4)C2)C3)cc1	39.8µM*	-3.5%	i	5.0%

High-throughput results (PubChem BioAssay)
